Compound activity (PubChem BioAssay)
Compounds with a hit are over-represented: about 4% of the library has one in this group of screens.
Glioma ERSR ind – ER stress response induction in glioma; U87-MG GRP78 promoter luciferase reporter, 16 h; Potency, µM, for inactives: at the highest dose activation, most hits filed as activators; hit rate 0.02% among 420,000; AID 602332; active means well fitted activation curve with a large enough effect; further: potency means the concentration at half of the fitted maximal effect; series mostly up to about 76 µM; % of control where 0% means no effect; nearly all actives have a fitted effect of over 35% in size
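Stably transfected U87-MG glioma cells carrying a GRP78-based luciferase sensor; 16 h compound incubation. Luminescence end-point read 10 min after Bright-Glo addition at room temperature.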
TRHR PAM – TRH receptor (human) allosteric enhancement; P34981; TRHR cells, fluo-8 calcium fluorescence, EC20 TRH enhancement; enhancement, % at 2 µM; hit rate 0.66% among 360,000; AID 493056; in the data active means enhancement above about 30%; further: 0% is about no effect
Target sequence (P34981 whole entry, looked up): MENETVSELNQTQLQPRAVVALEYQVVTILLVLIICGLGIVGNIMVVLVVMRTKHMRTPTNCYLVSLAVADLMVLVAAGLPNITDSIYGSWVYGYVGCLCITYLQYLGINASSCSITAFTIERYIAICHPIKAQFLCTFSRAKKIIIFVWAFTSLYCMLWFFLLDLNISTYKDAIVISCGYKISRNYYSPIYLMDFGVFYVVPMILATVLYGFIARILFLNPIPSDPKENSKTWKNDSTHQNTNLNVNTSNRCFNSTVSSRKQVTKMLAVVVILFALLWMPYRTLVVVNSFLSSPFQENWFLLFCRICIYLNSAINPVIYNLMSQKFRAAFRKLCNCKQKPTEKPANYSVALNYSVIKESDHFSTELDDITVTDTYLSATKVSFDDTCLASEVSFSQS
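TRHR-expressing cells loaded with fluo-8 calcium dye were read kinetically (ex 480/em 530) during compound addition, then stimulated with an EC20 of TRH (10 nM final). Enhancement of the Gq-mediated intracellular calcium response was scored.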
D1 agonist – activates the human D1 dopamine receptor | P21728 | HEK293 T-REx D1 cells, calcium flux, agonist mode | activation, % at 2 µM | hit rate 1% among 360,000; further: 0% is about no effect
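Inducible HEK293 T-REx D1 cells, force-coupled to calcium signalling, were plated at 4000 cells/well with tetracycline and held overnight at 30 C. After no-wash calcium dye loading, compound-evoked calcium rise over 180 s flagged agonists.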
D1 PAM – potentiators of human D1 dopamine receptor | P21728 | HEK293 TREx D1 cells, calcium flux, dopamine EC20 potentiation | potentiation, % at 10 µM | hit rate 0.036% among 360,000 | AID 504651; in the data active means potentiation above about 30%; further: 0% is about no effect
D1 antag – antagonists of human D1 dopamine receptor | P21728 | HEK293 TREx D1 cells, calcium flux, dopamine EC80; hits give low values | activity change, negative = inhibition, % at 10 µM | hit rate 3.2% among 360,000; in the data active means activity change below about -30%; further: on the % scale 0 is the no-effect control and ±100 the full control effect
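Calcium flux readout: force-coupled, inducible Hek293 Trex D1 line, cells induced overnight at 30 C with tetracycline, dye-loaded 30–90 min at RT. Antagonism scored against EC80 dopamine challenge given 180 s after compound.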
TRHR agonist – TRH receptor (human) agonism; P34981; TRHR cells, calcium flux fluo-8, FDSS agonist mode; activation, % at 2 µM; hit rate 0.18% among 360,000; further: 0% is about no effect
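Steps: seed TRHR cells overnight; add fluo-8 no-wash Ca dye, RT 30 min–1.5 h; record 10 s baseline; pin-transfer compounds; monitor fluorescence 1 cycle/s for the agonist window. Calcium increases flag candidate agonists.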
* = called active by the depositor; · = no result given. Unless noted, no stated cut-off is given here; in the data, active means activation above about 30%; inactive means the rest.

SMILES | Glioma ERSR ind | TRHR PAM | D1 agonist | D1 PAM | D1 antag | TRHR agonist
CC(=O)c1ccc(OCc2cc(C(=O)N3CCCCC3c3cccnc3)no2)cc1 (configuration not stated) | -2.6% | -3.0 | 19.7 | -6.4 | -33.4* | 0.5
O=C(N/N=C/C1CC=CCC1)c1ccc(Cl)cc1O (configuration not stated) | 13.7% | -3.0 | 22.9 | -16.2 | -36.6* | 1.8
COC(=O)c1nn(C23CC4CC(CC(C4)C2)C3)c2c1C(=O)N(c1ccc(F)cc1)C2=O | 0.0% | 3.8 | 0.5 | -3.3 | 8.3 | 0.3
Cc1nnc(SCCn2c(N3CCCCCC3)nc3c2c(=O)[nH]c(=O)n3C)s1 | -2.4% | 10.9 | 0.1 | -8.9 | 8.5 | -0.3
CC(C)(C)c1nnc2sc(SCC(=O)NCc3ccco3)nn2c1=O | -6.4% | -1.4 | 5.0 | · | -32.5* | -0.3
Cc1nnc(NC(=O)CSc2nnc(Cc3cccn3C)n2-c2cccc(C)c2C)s1 | · | -3.1 | 2.5 | 2.2 | -6.0 | -0.6
Nc1cnn(Cc2ccc(F)cc2)c1 | -3.0% | -2.9 | 2.5 | -1.1 | -0.5 | 0.0
CC(C)(C)C(=O)OC/C(N)=N/OC(=O)c1ccc(Cl)cc1 | 0.9% | -4.9 | 6.8 | -2.9 | -43.5* | -0.4
COc1cc(C)c(C(=O)Oc2cc(C)c(C(=O)O)c(O)c2C)c(O)c1C(=O)O | -1.8% | -1.0 | 0.5 | 3.0 | 6.2 | -0.5
COc1ccccc1C1CC(c2ccccc2)=NN1S(=O)(=O)c1ccccc1 (configuration not stated) | -3.3% | -1.3 | 4.4 | 1.5 | -34.1* | 0.3
COC(=O)Cn1nc(-c2ccccc2)c2ccccc2c1=O | -4.6% | -4.9 | 0.2 | -8.2 | -6.1 | -0.7
CN(C1CCCCC1)S(=O)(=O)c1ccc(C(=O)Nc2sc3c(c2C(N)=O)CC(C)(C)NC3(C)C)cc1 | -7.0% | 1.9 | 27.9 | 7.1 | 0.0 | 0.4
CC(C)Cc1ccc(C(C)C(=O)OCC(=O)c2c[nH]c3ccccc23)cc1 (configuration not stated) | 11.6% | -2.5 | 37.5* | -4.5 | -26.6 | 8.2
c1ccc(-n2nnnc2-n2ccnc2)cc1 | -2.3% | 4.0 | 0.6 | -0.1 | -96.8* | 1.5
CN1CCN(c2nc3nonc3nc2N2CCN(C)CC2)CC1 | -4.3% | 32.5* | 0.3 | 1.8 | 8.3 | 0.2
CCNC(=O)C1CC(=O)N(c2ccc(OCC)cc2)C1 (configuration not stated) | -1.3% | -2.0 | 1.1 | -5.5 | 22.1 | -0.3
CCN(CC(=O)Nc1c(F)cccc1F)C(=O)Cc1c(C)nc2ccccc2c1C | -4.2% | 10.9 | 0.3 | -2.4 | -48.7* | -0.2
CC(=O)Nc1ccc2c(CSc3nncs3)cc(=O)oc2c1 | 1.4% | -0.1 | 2.9 | 0.2 | -10.5 | 0.5
CC(=O)c1ccc(OCC(=O)c2cc(C)n(-c3ccc4c(c3)OCO4)c2C)cc1 | -1.7% | -5.1 | 12.5 | -5.1 | -44.4* | -0.6
CCOC(=O)c1c(C)oc2c1c(C=NCCO)c(O)c1ccccc12 | -6.5% | -1.0 | 4.3 | -4.5 | -40.6* | 4.1
C[C@H](N)C(=O)N1CCC(C(=O)N[C@@H](Cc2ccccc2)C(=O)Nc2ccc(F)cc2)CC1 | 0.8% | -6.7 | 0.2 | -1.9 | -1.8 | -0.3
c1ccc(CNc2c3c(nc4ncnn24)CCC3)cc1 | -2.1% | 5.2 | 5.9 | -3.5 | -52.6* | -1.4
COc1ccc(/C(=C/Nc2cccc(Br)c2)C(C)=O)cc1OC | -2.9% | 40.7* | -1.4 | -5.0 | -10.9 | -0.8
COc1cc(OC)c(OC)cc1CN1CCCC(C(=O)c2ccc3c(c2)OCO3)C1 (configuration not stated) | -4.0% | -5.0 | 0.8 | -4.8 | -9.8 | -1.6
CCOC(=O)C1=C(N)Oc2c(oc(CO)cc2=O)C1c1c(F)cccc1Cl (configuration not stated) | -2.6% | 8.3 | 0.3 | 2.3 | -63.7* | -0.9
SMILES | Glioma ERSR ind | TRHR PAM | D1 agonist | D1 PAM | D1 antag | TRHR agonist
Cc1nc(Nc2ccc(Cl)c(Cl)c2)sc1C(=O)Nc1ccccc1 | 9.1% | 3.3 | 6.3 | -8.0 | -51.6* | 0.4
O=c1cc(-c2ccccc2Cl)oc2c(NS(=O)(=O)c3ccccc3OC(F)(F)F)ccc(O)c12 | -3.8% | -3.1 | 2.7 | 1.6 | -9.8 | -1.1
Cn1c(=O)n(C)c2cc(NS(=O)(=O)c3ccccc3)c(NCc3ccccc3)cc21 | 0.6% | 30.1* | 1.7 | -5.0 | -4.0 | -0.1
COc1ccc(C2CCCN2C(=S)Nc2ccc(C)cc2C)cc1OC (configuration not stated) | -3.2% | -2.9 | 1.9 | -3.1 | -37.6* | -0.6
CCCCCOc1ccc(CSC(=N)N)cc1[N+](=O)[O-] | -6.3% | 9.0 | 55.9* | -0.8 | 35.0 | 4.5
CC(C)c1ccc(/C=C2\NC(=S)N(Cc3cccnc3)C2=O)cc1 | 1.5% | -0.5 | 0.2 | -4.0 | -36.6* | -0.8
O=C(CSc1nc(-c2ccccc2)nn1C(=O)c1ccccc1)Nc1cccc([N+](=O)[O-])c1 | 4.0% | 19.3 | 14.5 | -2.4 | -33.6* | -0.2
CC1=C(C(=O)N2CCOCC2)CC(CC(=O)NCCN2CCOCC2)C(=O)N1Cc1ccc(F)cc1 (configuration not stated) | -5.8% | · | · | · | · | ·
O=S(=O)(Nc1ccc2c(c1)OCCO2)c1cccc(F)c1 | -1.3% | 5.8 | 5.5 | -3.0 | 2.3 | -1.2
Cn1nnnc1SCCCNCc1ccccc1OCc1ccccc1Cl | -2.3% | 4.3 | 119.3* | 3.0 | -46.0* | 1.0
Cc1ccc(-c2cn(CCN)c(-c3ccc(Cl)nc3)n2)cc1 | -0.8% | 1.3 | -0.3 | -5.0 | 8.6 | -0.4
Cc1cccc(C)c1Nc1sc(C(=O)c2ccccc2)c(N)c1S(=O)(=O)c1ccccc1 | -3.1% | -10.3 | 8.0 | 0.8 | 31.8 | 1.0
Cc1c(OC(C)C(=O)NCCCN2CCCC2=O)ccc2c3c(c(=O)oc12)CCCC3 (configuration not stated) | -6.6% | 19.4 | 33.1* | -1.8 | 3.9 | -0.1
O=C(CC1c2ccccc2Oc2ccccc21)Nc1ccccc1F | -5.7% | 15.6 | 4.9 | -5.9 | 2.9 | -2.1
Cc1nn(C2CCS(=O)(=O)C2)c(Cl)c1/C=C/C(=O)OCC(=O)c1cc(C)n(-c2ccc(F)cc2)c1C (configuration not stated) | -5.5% | -1.2 | 8.6 | -6.3 | -30.9* | 0.1
O=C(N/N=C/c1ccc(OC(F)F)cc1)c1cc[n+]([O-])cc1 | -1.0% | 33.7* | 3.0 | -0.5 | -18.0 | 1.0
CCCCC(=O)Nc1ccc(C(=O)N(CC)c2ccccc2C)cc1 | -4.8% | -2.7 | 3.1 | -7.4 | · | -0.1
CSCCC(NC(=O)c1ccco1)C(=O)Nc1ccc(C)cn1 (configuration not stated) | 5.6% | 0.4 | 0.5 | -19.3 | -34.8* | 0.5
CCN(C(=O)CSc1nc2ccc(OC)cc2[nH]1)C1CCS(=O)(=O)C1 (configuration not stated) | -0.8% | 3.6 | 0.0 | -5.0 | -0.5 | -0.3
COc1ccc(S(=O)(=O)NCC2CCCN(C(=O)c3sccc3C)C2)cc1 (configuration not stated) | -1.7% | 11.6 | -0.3 | -1.9 | -3.6 | -1.9
CCc1ccc(NC(=O)CC2C(=O)N(c3ccc(F)cc3)C(=O)N2Cc2ccc(F)cc2)cc1 (configuration not stated) | -1.0% | -2.6 | 0.8 | -4.0 | -30.5* | 1.2
Cc1[nH]n(-c2ccccc2)c(=O)c1N=Nc1cccc([N+](=O)[O-])c1 | -1.0% | 3.1 | 4.2 | 0.1 | 4.6 | 0.3
